GLP1R ag: qHTS of GLP-1 Receptor Agonists. Glucagon-like peptide 1 receptor (Homo sapiens), P43220. HEK293 GLP-1R CRE-luciferase, luminescence, 4-6 h; cells express a hypersensitive GLP-1R form. Potency, µM (series often up to 45.6 µM), usual class: activators. 380,000 compounds, 0.007% hits
Target sequence (P43220 whole entry, looked up): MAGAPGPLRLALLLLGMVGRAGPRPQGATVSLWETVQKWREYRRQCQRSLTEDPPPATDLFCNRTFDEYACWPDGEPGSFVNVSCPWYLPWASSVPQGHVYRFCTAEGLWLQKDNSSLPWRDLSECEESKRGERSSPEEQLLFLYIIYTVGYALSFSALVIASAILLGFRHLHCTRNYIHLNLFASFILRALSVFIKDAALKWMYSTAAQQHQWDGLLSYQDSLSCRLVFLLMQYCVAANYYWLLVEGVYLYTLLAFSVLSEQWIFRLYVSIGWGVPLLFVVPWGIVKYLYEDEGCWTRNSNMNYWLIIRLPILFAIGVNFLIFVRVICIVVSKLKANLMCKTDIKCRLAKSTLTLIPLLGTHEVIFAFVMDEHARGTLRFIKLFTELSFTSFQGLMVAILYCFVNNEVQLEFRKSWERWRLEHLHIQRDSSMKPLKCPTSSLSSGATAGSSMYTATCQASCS
GLP1R inv ag: qHTS of GLP-1 Receptor Inverse Agonists (Inhibition Mode) | Glucagon-like peptide 1 receptor (Homo sapiens), P43220 | HEK293 GLP-1R CRE-luciferase, luminescence, 24 h; GLP-1R form is constitutively active | Potency, µM (titrated, usually from 38.3 µM), actives largely listed as inhibitors | 410,000 compounds, 1.6% hits | AID 624417, 2012; further: nearly all actives have a fitted effect of over 55% in size
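Using stably transfected HEK293 (constitutively active GLP-1R, cAMP-luciferase reporter), compounds were incubated 24 hr and luciferase measured by luminescence.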
HEK293 tox: qHTS of GLP-1 Receptor Inverse Agonists: Cytotox Screen; HEK293 cAMP-luciferase reporter cells, luminescence, 24 h; Potency, µM (top dose mostly 38.3 µM), usual class: inhibitors; 410,000 compounds, 0.13% hits;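 further: loss of luciferase light is scored as toxicity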
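1536-well qHTS counterscreen of the MLSMR; 200 cells/uL, 12 h pre-incubation, 23 nL cpd, 24 h at 37 deg C 5% CO2, luciferase detection reagent, 12 min RT, luminescence. Inhibition = undesired.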
Hits are given with their value; - = inactive; ? = inconclusive; . = not tested or not shown; [ ] = remark or other dose. Most compounds without a hit are left out; they make up all but 1.7% or so of the library. The call rests on the fitted dose curve; in most records, active means well fitted curve in the direction sought with a large enough effect; inconclusive means small, poorly fitted or top-dose-only effect, or another doubt; inactive means no such curve, though single readings can be large; an effect the other way counts as inactive or inconclusive.

SMILES | GLP1R ag | GLP1R inv ag | HEK293 tox
COCCN1C(=O)C(CC(=O)Nc2ccc(C(=O)O)cc2)SC1=Nc1ccccc1 (stereo not given) | - | - | -
COc1ccc(-c2c(-c3cc(OC)cc(OC)c3)n(C)c3ccc(-c4ccc5cc[nH]c5c4)cc23)cc1 | - | - | ?
O=C(NCCC1=CCCCC1)c1ccc2c(c1)N(Cc1ccccc1)C(=O)c1ccccc1S2(=O)=O | . | ? | -
CCOC(=O)C(C)/C(C)=N/NC(N)=S (stereo not given) | - | ? | 0.562µM
CCc1cccc(NC(=O)C(NS(=O)(=O)c2ccc3nc(C)sc3c2)C(C)C)c1 (stereo not given) | - | - | -
CN(Cc1cccc(F)c1)C(=O)c1cccc(S(=O)(=O)N2CCN(Cc3ccccc3)CC2)c1 | - | ? | -
O=C(Cc1ccccc1F)Nc1nc(-c2ccc(F)cc2)cs1 | - | 8.9µM | -
Cc1ccc(S(=O)(=O)N2CCCCC2)cc1NC(=O)CCOc1ccccc1 | - | ? | -[1.53 µM]
C/C(=N/NC(=O)CNC(=O)CCc1ccccc1)c1ccc(Cl)c(Cl)c1 | - | ? | -
O=C(CC1CCCCC1)NCc1nc(-c2ccccc2)no1 | - | - | -
CC(=O)c1ccc(NC(=S)NC(NC(=O)c2ccco2)C(Cl)(Cl)Cl)cc1 (stereo not given) | - | 5µM | -
CCOc1ccc(CNC(=O)c2cnc3c(C)cccn3c2=O)cc1 | . | - | -
CCOc1ccc(-c2nc(CSCC(=O)NC3CCN(Cc4ccccc4)CC3)c(C)o2)cc1 | - | 8.91µM | -
CCN1/C(=C/c2ccc3ccccc3[n+]2CC)C=Cc2ccccc21 | - | ? | 4.47µM
NC(=O)N=Nc1c(O)[nH]c2ccc([N+](=O)[O-])cc12 | - | - | -
COc1ccc(OC)c(CC(=O)NC(c2ccccc2)c2ccccc2)c1 | - | - | -
CCOC(=O)N1CCC(NC(=O)c2ccc3c(c2)N=C(C)c2ccccc2S3)CC1 | - | ? | -
CC1(c2ccccc2)CC(C)(C)N2C(=O)C3(C(C#N)=C(N)Oc4cc(O)ccc43)c3cccc1c32 (stereo not given) | - | 5.62µM | ?
Cc1ccc(-c2nnc(SCC(=O)Nc3ccccc3F)o2)cc1 | - | 2.2µM | -
CN(C)c1cccc(C(=O)N2CCC(c3c[nH]c4ccccc34)(c3c[nH]c4ccccc34)CC2)c1 | . | ? | -
COC(=O)C1CCN(C(=O)COc2ccc(N(C)S(=O)(=O)c3ccc(C)cc3)cc2)CC1 | - | - | -
CN1CCc2c(n(CC(O)CNCc3ccccc3)c3ccccc23)C1=O (stereo not given) | - | ? | -
Cc1ccc(C2=NN(C(=O)c3cccs3)C(c3ccccc3O)C2)cc1 (stereo not given) | - | - | -
Cc1cc(C)c(S(=O)(=O)N2CCOC2CNC(=O)C(=O)NCCCn2ccnc2)c(C)c1 (stereo not given) | - | - | -
O=C(O)CC/C(=C\c1ccc(N2CCCC2)c([N+](=O)[O-])c1)c1nc2ccccc2s1 | - | - | -
SMILES | GLP1R ag | GLP1R inv ag | HEK293 tox
Brc1cnc2nc[nH]c2c1 | - | - | -
CCCCC[C@@H](C)N1C[C@@H](COCc2ccccc2)Oc2cc(N3CCC[C@H]3CO)ccc2S1(=O)=O | - | ? | -
CCOc1ccccc1NS(=O)(=O)c1c(-c2ccc(C)cc2)csc1C(=O)OC | . | 11µM | -
CC(C)C(c1nnnn1CC1CCCO1)N1CCN(Cc2ccc3c(c2)OCO3)CC1 (stereo not given) | - | - | -
CCOC(=O)N1CCN(C(=O)C[C@@H]2C[C@@]3(C(=O)OCC)CCCC=C3N(Cc3ccc(Cl)cc3Cl)C2=O)CC1 | - | ? | -
CCOc1ccc2oc(C(=O)NC3CCN(Cc4ccccc4)CC3)c(C)c2c1 | - | ? | -
CN(CC(=O)Nc1ccc(F)cc1)C(=O)COc1ccc(C(=O)c2ccccc2)cc1 | - | 10µM | -
CCCc1[nH]c2ccc(C(=O)OC)cc2c1CCC | - | ? | -
Cc1cccc(-n2ncc3c(N4CCOCC4)ncnc32)c1 | - | 3.16µM | -
COc1ccc(S(=O)(=O)N(CC(=O)Nc2cccc(C(F)(F)F)c2)c2ccc(C)cc2)cc1 | - | 10µM | -
CC1CC2(CC(CN(C3CCCCC3)C3CCCCC3)OC2=O)C(=O)O1 (stereo not given) | - | - | -
CCN(CC)S(=O)(=O)c1ccc(N2CCOCC2)c(NC(=O)c2cc([N+](=O)[O-])ccc2Cl)c1 | - | - | -
COc1ccccc1NC(=O)c1c(Nc2ccccc2C)sc(C(=O)Nc2cccc(Cl)c2)c1N | - | 4.5µM | ?
Cc1ccc(S(=O)(=O)N(C)C)cc1NC(=O)COC(=O)/C(=C/c1ccc(F)cc1)c1cccs1 | - | 10µM | -
C[C@@H]1CN([C@H](C)CO)C(=O)CCCn2nncc2CO[C@@H]1CN(C)C(=O)NC1CCCCC1 | - | - | -
C=CCNCC(=O)N1N=C(c2ccc3ccccc3c2)CC1c1ccc(OC)cc1 (stereo not given) | - | 13µM | ?
CCN(CC)CC(O)Cn1c(C)c(-c2ccccc2)c2cc([N+](=O)[O-])ccc21 (stereo not given) | - | 4.5µM | ?
COC(=O)[C@@H]1C[C@]2(OC(=O)c3ccccc3)C=CC(=O)C[C@@H]2N1C(=O)OCc1ccccc1 | - | 7.08µM | -
Cc1ccccc1NC(=O)N1CCc2cc(S(=O)(=O)N3CCC(C)CC3)ccc21 | . | - | -
O=C(Cc1cccc(C(F)(F)F)c1)Nc1ccccc1N1CCCC1 | - | 10µM | -
COC(=O)c1c(NC(=O)CCCOc2ccc(C(C)(C)C)cc2)sc2c1C(C(=O)OC)CC2 (stereo not given) | . | - | -
CCOC(=O)C(C)/C(C)=N\Nc1ccc([N+](=O)[O-])cc1[N+](=O)[O-] (stereo not given) | - | - | -
CC1CCCC(C)N1C(=O)COC(=O)c1cccnc1Cl (stereo not given) | - | - | -
O=C(NC(NC(=S)Nc1ccccc1O)C(Cl)(Cl)Cl)c1ccco1 (stereo not given) | - | ? | -
Cc1oc(-c2ccc(C(=O)NCc3ccccc3)cc2)nc1CN1CCc2ccccc21 | . | 10µM | -
SMILES | GLP1R ag | GLP1R inv ag | HEK293 tox
COc1ccc(OC)c(-c2cc(C3CCN(c4ncccc4[N+](=O)[O-])CC3)[nH]n2)c1 | - | ? | -
CCC(CC)C(=O)N(C)c1c(C)nc2c(OCc3ccc(C(F)(F)F)cc3)cccn12 | - | ? | -
OC(c1ccccc1)(c1nc(/C=C/c2ccc(C(F)(F)F)cc2)cs1)C(F)(F)F (stereo not given) | - | 7.94µM | ?
CCCNC(=O)c1c2c(nc3ccccc13)C(=O)N(C1CCCCC1)C2 | . | - | -
CC(=O)N1CCc2cc(S(=O)(=O)NC(Cc3ccccc3)C(=O)O)ccc21 (stereo not given) | - | - | -
C[C@@H](c1ccccc1)N1C[C@H](COCc2ccccc2)Oc2cc(N3CC[C@H](O)C3)ccc2S1(=O)=O | - | 10µM | -
COc1ccc(CCn2c(SCCN3CCCCC3)nc3ccccc3c2=O)cc1OC | - | ? | -
O=C(/C=C/[C@H]1O[C@@H](n2ccc(=O)[nH]c2=O)[C@H](O)[C@@H]1O)NCc1ccco1 | - | - | -
Clc1cc2cccnc2c2ncccc12 | - | 4.47µM | ?
CCN(c1ccccc1)S(=O)(=O)c1ccc(Cl)c(NC(=O)CNC(C)c2ccccc2)c1 (stereo not given) | - | ? | -
Cc1ccc(NCc2ccccc2OCc2ccccc2F)cc1 | - | ? | -
COc1ccc(C(=O)Cn2c(NCCCO)nc3ccccc32)cc1 | - | - | -

High-throughput results deposited in PubChem BioAssay by National Center for Advancing Translational Sciences (NCATS).
